Laboratory results reported in PubChem BioAssay (EPA / NIEHS).
Records with an inconclusive call do not appear. The source holds several records for some structures; these can differ, active in one and inactive in another. The source made the active and inactive calls. The calls were made as follows, unless noted: active = hit-call score of the fitted dose curve at least 0.9, where 1 is the maximum; inactive = score below 0.9.

Tests used:
[1] = ATG_PBREM_CIS: Attagene CIS-FACTORIAL HepG2 Assay for human Phenobarbital-responsive Enhancer Module (PBREM) (AID 2282955); conditions: HepG2 PBREM cis-reporter, Attagene multiplexed transcription; actives raise or lower the signal
Outline: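 Cells were transfected with cis-element reporter units and treated for 24 h, after which RNA was extracted and reporter transcripts measured by RT-PCR and capillary electrophoresis.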

[2] = target: Paired box protein Pax-6 (Homo sapiens) (UniProt P26367); test: ATG_Pax6_CIS: Attagene CIS-FACTORIAL HepG2 Assay for human Paired Box 6 (PAX6) (AID 2282956); conditions: HepG2 CIS-FACTORIAL PAX6 reporter transcription, RNA readout; actives raise or lower the signal
Outline: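 HepG2 cells transiently transfected with cis-promoter-driven multiplexed reporter units sensing endogenous transcription factor activity; 24 h chemical exposure. Reporter mRNA quantified by RT-PCR, 6-FAM labelling, HpaI digestion and capillary electrophoresis; bidirectional fit versus DMSO baseline.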

[3] = ATG_PXRE_CIS: Attagene CIS-FACTORIAL HepG2 Assay for human Pregnane X Receptor Element (PXRE) (AID 2282957); conditions: HepG2 Attagene CIS-FACTORIAL PXRE reporter, mRNA; actives raise or lower the signal
Outline: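 Multiplexed cis-reporter assay in transiently transfected human HepG2 cells; 24 h chemical exposure. Reporter transcripts quantified by RT-PCR with fluorescent labeling and capillary electrophoresis.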

[4] = ATG_RORE_CIS: Attagene CIS-FACTORIAL HepG2 Assay for human RAR-related Orphan Receptor Element (RORE) (AID 2282959); conditions: HepG2 Attagene cis-factorial RORE reporter, mRNA; actives raise or lower the signal
Outline: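 Endogenous factor activity at a cis response element is read as reporter transcript levels in HepG2 cells, 24 h post-dose. Transcripts are quantified by RT-PCR with capillary electrophoresis, and data fitted in both directions against DMSO.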

[5] = ATG_Sox_CIS: Attagene CIS-FACTORIAL HepG2 Assay for human SRY-box transcription factor (SOX) (AID 2282960); conditions: HepG2 Attagene cis-factorial SOX reporter, mRNA; actives raise or lower the signal
Outline: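 Measures mRNA induction of a SOX1-associated reporter in HepG2 after 24 h dosing. Fluorescently labelled RT-PCR fragments are separated by capillary electrophoresis, and gain or loss relative to DMSO control is fitted.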

[6] = target: Transcription factor Sp1 (Homo sapiens) (UniProt P08047); test: ATG_Sp1_CIS: Attagene CIS-FACTORIAL HepG2 Assay for human Specificity Protein 1 (Sp1) (AID 2282961); conditions: HepG2 Sp1 cis-reporter transcription, actives raise or lower the signal
Outline: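 Cells: HepG2, transiently transfected with cis-regulated multiplexed reporters. Exposure: 24 h. Detection: reporter transcripts amplified, fluorescently labeled, restriction-digested and sized by capillary electrophoresis. Analysis: bidirectional fit relative to DMSO.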

[7] = ATG_SREBP_CIS: Attagene CIS-FACTORIAL HepG2 Assay for human Sterol Regulatory Element Binding (SREBP) (AID 2282962); conditions: HepG2 Attagene cis-factorial SREBP reporter, mRNA; actives raise or lower the signal
Outline: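 HepG2 cells transiently transfected with multiplexed cis-promoter reporter units sensing endogenous transcription factors; reporter mRNA measured 24 h after dosing by RT-PCR, 6-FAM labeling, HpaI digestion and capillary electrophoresis. Bidirectional fit versus DMSO.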

[8] = target: Signal transducer and activator of transcription 3 (Homo sapiens) (UniProt P40763); test: ATG_STAT3_CIS: Attagene CIS-FACTORIAL HepG2 Assay for human Signal Transducer and Activator of Transcription 3 (STAT3) (AID 2282963); conditions: HepG2, Attagene cis-factorial STAT3 reporter transcription; actives raise or lower the signal
Outline: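 Values derive from bidirectional fits relative to DMSO of reporter mRNA levels, measured by RT-PCR with capillary electrophoresis, in HepG2 cells carrying transiently transfected cis-regulated reporter units and exposed 24 h.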

[9] = ATG_TA_CIS: Attagene CIS-FACTORIAL HepG2 Assay for human TA Basal Promoter (AID 2282964); conditions: HepG2 Attagene CIS-factorial TA basal promoter reporter; actives raise or lower the signal
Outline: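 Multiplexed mRNA reporter assay, HepG2, 24 h. Reporter cDNA amplified, 6-FAM primer-extended, HpaI-cut, CE-sized; DMSO = negative control and baseline.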

[10] = ATG_TCF_b_cat_CIS: Attagene CIS-FACTORIAL HepG2 Assay for human T-Cell-Factor with beta-catenin (TCF/b-cat) (AID 2282965); conditions: HepG2 TCF/beta-catenin cis-reporter transcription, actives raise or lower the signal
Outline: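 HepG2, transient MRTU transfection, cis-element-driven reporters (endogenous TFs). 24 h compound exposure. Readout: reporter mRNA by RT-PCR + 6-FAM primer extension, HpaI digest, capillary electrophoresis. Gain/loss fit vs DMSO baseline.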

[11] = ATG_TAL_CIS: Attagene CIS-FACTORIAL HepG2 Assay for human TAL Basal Promoter (AID 2282966); conditions: HepG2 Attagene cis-factorial TAL promoter reporter; actives raise or lower the signal;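 also: background control endpoint measuring basal TAL promoter reporter mRNA not a specific factor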
Outline: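 Steps: transfect HepG2 with multiple reporter transcription units; dose 24 h; isolate RNA, reverse-transcribe, PCR-amplify, label with 6-FAM, digest with HpaI; resolve by capillary electrophoresis. Bidirectional fitting against DMSO baseline.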

[12] = ATG_TGFb_CIS: Attagene CIS-FACTORIAL HepG2 Assay for human Transforming Growth Factor (TGF) (AID 2282967); conditions: HepG2 Attagene CIS TGFb reporter, mRNA transcription; actives raise or lower the signal
Outline: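 Transcript-level reporter readout: HepG2 transfectants, 24 h exposure, RNA to cDNA, reporter-specific PCR, fluorescent primer extension, capillary sizing against ROX standards. Gain- or loss-of-signal relative to DMSO.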

[13] = target: Nuclear receptor subfamily 1 group I member 3 (Homo sapiens) (UniProt Q14994); test: ATG_CAR_TRANS: Attagene TRANS-FACTORIAL HepG2 Assay for human Constitutive Androstane Receptor (CAR) (AID 2282969; active = hit-call score of the fitted dose curve at least 0.9, where 1 is the maximum;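 also: activators raise reporter mRNA above DMSO so AC50 marks induction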); conditions: HepG2 Attagene TRANS-FACTORIAL CAR reporter
Outline: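 HepG2 cells transiently transfected with GAL4-UAS reporter units; TRANS format reads activity of exogenous chimeric NR-Gal4 protein. After 24 h dosing, reporter mRNA quantified by RT-PCR, 6-FAM labelling and capillary electrophoresis; gain of signal fitted against DMSO.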

[14] = target: Estrogen receptor (Homo sapiens) (UniProt P03372); test: ATG_ERa_TRANS: Attagene TRANS-FACTORIAL HepG2 Assay for human Estrogen Receptor alpha (ERa) (AID 2282970; active = hit-call score of the fitted dose curve at least 0.9, where 1 is the maximum); conditions: HepG2 Attagene TRANS ERa GAL4 reporter, mRNA
Outline: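 Multiplexed cell-based reporter format in HepG2: chimeric ERa-Gal4 protein drives GAL4-UAS reporter transcription. Fluorescent reporter mRNA quantified by capillary electrophoresis 24 hours after dosing; endpoint fitted as signal gain against DMSO.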

[15] = ATG_GAL4_TRANS: Attagene TRANS-FACTORIAL HepG2 Assay for GAL4 (Internal Marker) (AID 2282976; active = hit-call score of the fitted dose curve at least 0.9, where 1 is the maximum); conditions: HepG2 Attagene TRANS GAL4 internal marker reporter
Outline: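 Liver HepG2 line bearing multiplexed GAL4-UAS reporter constructs; 24 h chemical treatment. Transcripts were quantified as fluorescent fragments on capillary electrophoresis after RT-PCR and HpaI cut, with activity fitted upward from DMSO.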

[16] = ATG_PPRE_CIS: Attagene CIS-FACTORIAL HepG2 Assay for human Peroxisome Proliferator-activated Response Element (PPRE) (AID 2282958); conditions: HepG2 PPRE cis-element reporter, Attagene transcription factor profiling; actives raise or lower the signal
Outline: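 In this cell-based multiplex, a PPRE cis element drives a reporter sequence in transiently transfected HepG2 cells. Following 24 h treatment, labeled cDNA amplicons are sized and quantified by capillary electrophoresis, with DMSO defining baseline.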

[17] = ATG_VDRE_CIS: Attagene CIS-FACTORIAL HepG2 Assay for human Vitamin D Receptor Element (VDRE) (AID 2282968); conditions: HepG2 VDRE cis-reporter transcription, actives raise or lower the signal
Outline: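 Cell-based multiplexed reporter format in human liver HepG2 cells, 24 h post-dose. Fluorescence from capillary electrophoresis of reporter cDNA gives the signal, with DMSO as negative control and baseline.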

[18] = target: Steroid hormone receptor ERR1 (Homo sapiens) (UniProt P11474); test: ATG_ERRa_TRANS: Attagene TRANS-FACTORIAL HepG2 Assay for human Estrogen-Related Receptor alpha (ERRa) (AID 2282971; active = hit-call score of the fitted dose curve at least 0.9, where 1 is the maximum); conditions: HepG2 Attagene TRANS reporter, ERRa transactivation
Outline: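 Signal gain relative to DMSO for an ERRa-Gal4 chimeric receptor, read as reporter mRNA by RT-PCR/capillary electrophoresis. Human HepG2 liver cells, transient multiplex reporter transfection, 24 h chemical exposure.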

[19] = ATG_M_19_TRANS: Attagene TRANS-FACTORIAL HepG2 Assay for M19 Transcription Factor (Internal Marker) (AID 2282974; active = hit-call score of the fitted dose curve at least 0.9, where 1 is the maximum); conditions: HepG2 Attagene TRANS-FACTORIAL M19 internal marker reporter
Outline: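 Reporter mRNA induction was measured in transfected HepG2 cells 24 h after dosing. Endpoint fitted upward relative to DMSO and serves as a background control within the multiplexed TRANS panel.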

[20] = target: X-box-binding protein 1 (Homo sapiens) (UniProt P17861); test: ATG_Xbp1_CIS: Attagene CIS-FACTORIAL HepG2 Assay for human X-box Binding Protein 1 (XBP1) (AID 2282972); conditions: HepG2 XBP1 cis-element reporter, Attagene multiplex; actives raise or lower the signal
Outline: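 HepG2 cells transiently transfected with multiple cis-element reporter units report endogenous TF activity; 24 h exposure, then reporter mRNA measured by RT-PCR, 6-FAM labelling, HpaI digestion and capillary electrophoresis. Bidirectional fitting versus DMSO.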

Measured: AC50

Chain of Nuclear receptor subfamily 1 group I member 3 (Homo sapiens) (Q14994 whole entry, looked up, the tested form may be a part): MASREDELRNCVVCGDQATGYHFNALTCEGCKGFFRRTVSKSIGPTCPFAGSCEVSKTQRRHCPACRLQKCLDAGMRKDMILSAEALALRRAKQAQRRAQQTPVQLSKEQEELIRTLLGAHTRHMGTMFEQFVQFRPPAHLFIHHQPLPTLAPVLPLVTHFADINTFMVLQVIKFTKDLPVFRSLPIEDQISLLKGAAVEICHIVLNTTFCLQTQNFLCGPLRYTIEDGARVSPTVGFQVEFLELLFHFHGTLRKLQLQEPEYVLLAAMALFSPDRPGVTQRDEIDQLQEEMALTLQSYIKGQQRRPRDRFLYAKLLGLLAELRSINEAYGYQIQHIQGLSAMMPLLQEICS
Chain of Estrogen receptor (Homo sapiens) (P03372 whole entry, looked up, the tested form may be a part): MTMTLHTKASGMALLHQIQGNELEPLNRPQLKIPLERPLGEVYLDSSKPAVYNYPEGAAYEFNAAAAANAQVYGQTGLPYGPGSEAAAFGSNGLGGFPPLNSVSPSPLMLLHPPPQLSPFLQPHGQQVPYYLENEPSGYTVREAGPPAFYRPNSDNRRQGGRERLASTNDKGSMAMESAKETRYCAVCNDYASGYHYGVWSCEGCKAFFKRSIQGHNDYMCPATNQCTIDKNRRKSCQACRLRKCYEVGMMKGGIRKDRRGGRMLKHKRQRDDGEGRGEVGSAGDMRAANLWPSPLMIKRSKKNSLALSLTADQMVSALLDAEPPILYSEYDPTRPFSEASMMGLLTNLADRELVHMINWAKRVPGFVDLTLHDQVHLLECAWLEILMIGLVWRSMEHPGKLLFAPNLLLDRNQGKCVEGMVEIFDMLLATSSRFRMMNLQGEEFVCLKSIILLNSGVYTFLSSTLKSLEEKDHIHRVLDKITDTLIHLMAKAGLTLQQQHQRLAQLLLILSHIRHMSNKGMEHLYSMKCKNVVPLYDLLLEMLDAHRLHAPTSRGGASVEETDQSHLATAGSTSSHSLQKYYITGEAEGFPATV
Chain of Signal transducer and activator of transcription 3 (Homo sapiens) (P40763 whole entry, looked up): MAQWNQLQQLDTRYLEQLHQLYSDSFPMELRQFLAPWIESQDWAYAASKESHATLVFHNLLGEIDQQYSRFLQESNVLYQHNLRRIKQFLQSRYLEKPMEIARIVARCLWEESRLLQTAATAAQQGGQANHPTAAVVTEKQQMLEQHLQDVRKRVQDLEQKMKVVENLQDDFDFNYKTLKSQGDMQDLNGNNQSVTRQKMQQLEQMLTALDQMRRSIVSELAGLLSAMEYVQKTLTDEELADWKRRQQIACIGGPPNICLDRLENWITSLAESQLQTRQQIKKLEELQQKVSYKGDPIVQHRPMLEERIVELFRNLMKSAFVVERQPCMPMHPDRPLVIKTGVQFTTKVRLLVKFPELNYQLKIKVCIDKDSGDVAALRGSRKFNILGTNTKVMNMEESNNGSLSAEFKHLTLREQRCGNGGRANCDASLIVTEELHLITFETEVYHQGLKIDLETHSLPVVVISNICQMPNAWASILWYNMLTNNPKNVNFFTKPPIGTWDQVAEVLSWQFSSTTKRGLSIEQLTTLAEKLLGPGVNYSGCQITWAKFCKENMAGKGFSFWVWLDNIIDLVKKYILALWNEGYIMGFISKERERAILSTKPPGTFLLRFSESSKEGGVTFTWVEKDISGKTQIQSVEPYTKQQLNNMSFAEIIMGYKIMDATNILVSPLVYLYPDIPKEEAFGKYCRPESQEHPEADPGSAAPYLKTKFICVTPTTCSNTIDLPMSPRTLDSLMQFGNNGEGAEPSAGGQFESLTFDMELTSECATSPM
Chain of Steroid hormone receptor ERR1 (Homo sapiens) (P11474 whole entry, looked up, the tested form may be a part): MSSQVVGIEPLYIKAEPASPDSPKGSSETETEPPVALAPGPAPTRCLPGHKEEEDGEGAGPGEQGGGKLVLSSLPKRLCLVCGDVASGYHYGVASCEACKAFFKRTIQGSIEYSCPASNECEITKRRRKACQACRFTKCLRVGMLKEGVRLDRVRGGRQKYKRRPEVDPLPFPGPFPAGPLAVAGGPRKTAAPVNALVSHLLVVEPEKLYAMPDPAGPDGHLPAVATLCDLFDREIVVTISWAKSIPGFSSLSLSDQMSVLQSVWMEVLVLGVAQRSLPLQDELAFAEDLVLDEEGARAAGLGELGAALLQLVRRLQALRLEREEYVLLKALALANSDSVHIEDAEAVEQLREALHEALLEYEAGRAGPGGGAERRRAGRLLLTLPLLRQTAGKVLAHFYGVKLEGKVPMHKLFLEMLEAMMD
Chain of Transcription factor Sp1 (Homo sapiens) (P08047 whole entry, looked up): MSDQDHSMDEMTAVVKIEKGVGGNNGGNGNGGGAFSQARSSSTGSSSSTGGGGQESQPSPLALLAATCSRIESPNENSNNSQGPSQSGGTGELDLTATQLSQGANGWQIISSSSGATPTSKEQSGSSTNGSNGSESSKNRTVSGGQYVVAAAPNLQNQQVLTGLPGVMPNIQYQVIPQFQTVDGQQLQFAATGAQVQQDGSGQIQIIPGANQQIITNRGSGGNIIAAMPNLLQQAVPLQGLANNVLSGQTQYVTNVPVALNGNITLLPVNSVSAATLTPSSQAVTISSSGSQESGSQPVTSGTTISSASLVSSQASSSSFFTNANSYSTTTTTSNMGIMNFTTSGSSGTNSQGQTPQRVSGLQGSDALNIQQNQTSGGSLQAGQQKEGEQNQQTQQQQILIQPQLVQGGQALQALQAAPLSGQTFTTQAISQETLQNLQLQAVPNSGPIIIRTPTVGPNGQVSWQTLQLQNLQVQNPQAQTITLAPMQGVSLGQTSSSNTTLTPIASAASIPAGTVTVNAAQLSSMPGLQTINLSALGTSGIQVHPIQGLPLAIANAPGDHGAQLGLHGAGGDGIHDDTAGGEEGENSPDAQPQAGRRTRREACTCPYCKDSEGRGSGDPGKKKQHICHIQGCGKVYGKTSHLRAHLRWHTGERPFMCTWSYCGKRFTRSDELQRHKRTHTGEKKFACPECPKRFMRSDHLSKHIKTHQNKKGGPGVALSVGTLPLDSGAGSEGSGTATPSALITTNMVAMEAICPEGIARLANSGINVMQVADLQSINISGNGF
Chain of X-box-binding protein 1 (Homo sapiens) (P17861 whole entry, looked up): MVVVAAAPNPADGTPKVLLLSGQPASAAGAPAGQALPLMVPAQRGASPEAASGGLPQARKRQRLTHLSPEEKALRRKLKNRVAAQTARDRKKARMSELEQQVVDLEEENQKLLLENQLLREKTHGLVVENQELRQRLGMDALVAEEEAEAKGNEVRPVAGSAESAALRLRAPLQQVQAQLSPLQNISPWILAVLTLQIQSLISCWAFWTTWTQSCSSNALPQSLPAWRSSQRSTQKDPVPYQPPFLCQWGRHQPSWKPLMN
Chain of Paired box protein Pax-6 (Homo sapiens) (P26367 whole entry, looked up): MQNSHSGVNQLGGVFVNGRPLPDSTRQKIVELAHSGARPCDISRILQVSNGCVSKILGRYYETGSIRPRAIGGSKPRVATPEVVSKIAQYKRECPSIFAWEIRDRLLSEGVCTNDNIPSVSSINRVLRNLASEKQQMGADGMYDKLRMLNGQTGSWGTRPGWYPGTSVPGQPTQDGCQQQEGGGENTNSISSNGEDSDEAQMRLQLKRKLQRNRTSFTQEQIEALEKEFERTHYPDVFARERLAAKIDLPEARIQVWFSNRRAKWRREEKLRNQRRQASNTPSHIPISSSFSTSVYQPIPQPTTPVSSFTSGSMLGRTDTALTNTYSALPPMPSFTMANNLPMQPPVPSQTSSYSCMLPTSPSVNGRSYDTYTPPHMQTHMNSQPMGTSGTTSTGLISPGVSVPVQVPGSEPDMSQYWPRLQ

CCc1cccc(CC)c1N
active: [3] 27.7 µM
not listed: [16] | [17] | [18] | [19] | [20]
inactive: all other assays above

OC[C@H]1O[C@@](CO)(O[C@H]2O[C@H](CO)[C@@H](O)[C@H](O)[C@H]2O)[C@@H](O)[C@@H]1O
inactive: [1] | [3] | [16] | [4] | [5] | [6] | [7] | [8] | [9] | [10] | [12]

Cc1nc(-c2ccccn2)ncc1C(=O)Nn1cc(C)c2cc(F)ccc21
active: [3] 4.24 µM
not listed: [2] | [5] | [14] | [20]
inactive: all other assays above

CCCCCCCCCCCCCCCCOS(=O)(=O)O
active: [10] 25.7 µM | [12] 11.5 µM
not listed: [13] | [15] | [16]
inactive: all other assays above

CCCCC(CC)C(=O)OCCOCCOCCOC(=O)C(CC)CCCC (stereo not given)
active: [3] 27.5 µM | [17] 65.8 µM
not listed: [2] | [11] | [19] | [20]
inactive: all other assays above

O=C(N[C@H](CO)[C@H](O)c1ccc([N+](=O)[O-])cc1)C(Cl)Cl
active: [3] 69.7 µM [middle of 4 runs]
inactive: [1] | [3] | [16] | [4] | [5] | [6] | [7] | [8] | [9] | [10] | [11] | [12] | [13] | [14] | [19] | [15]

NCC(F)(F)C(F)(F)C(F)(F)C(F)(F)F
not listed: [2] | [5] | [11] | [20]
inactive: all other assays above

FC(F)(F)COC(OCC(F)(F)F)OCC(F)(F)F
not listed: [2] | [5] | [19]
inactive: all other assays above
